# Inconclusive results are not listed. Entries that show only a call come without a potency. Active and inactive are the calls of the source. Unless noted, calls come from the whole dose curve; as a rule, active = well fitted curve in the direction sought with a large enough effect; inconclusive = small, poorly fitted or top-dose-only effect, or another doubt; inactive = no such curve, though single readings can be large; an effect the other way counts as inactive or inconclusive.
# Experiments:
# [1] = Nrf2 qHTS screen for inhibitors: Validation (AID 493153; active = well fitted inhibition curve with a large enough effect in the main read-out, with a control signal flat, not every such curve was filed as active; note: potency is the fitted concentration of half-maximal effect); conditions: Potency: luciferase luminescence; viability change: measured here: cytotoxicity max response
# In short: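 In this counterscreened reporter format, each well gives two signals: CellTiter-Fluor fluorescence for cytotoxicity and ARE-luciferase luminescence for Nrf2 function. A549 ARE_Fluc cells in 5% FBS OPTI-MEM were exposed to compound titrations for 18-24 h.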
# [2] = qHTS for Inhibitors of Cell Surface uPA Generation: Validation Assay (AID 493164);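 note: RAW 264.7 macrophage cells exposed to compound for 18 h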
# In short: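 Compounds are titrated over seven points (2.45 nM–38.3 uM final) onto pre-plated RAW 264.7 cells and incubated for 18 h. Retained intracellular ATP, measured with ATP-Lite, indicates blocked lethal factor entry.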
# [3] = biological target: Galactokinase (Homo sapiens) (UniProt P51570); assay: qHTS Validation Assay for Inhibitors of Human Galactokinase (GALK) (AID 493189)
# In short: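 GALK (5 nM) with 35 uM ATP and 100 uM galactose in HEPES pH 8.0 with MgCl2, NaCl, DTT and BSA. Reaction ran 1 h at room temperature. Residual ATP read by Kinase-Glo Plus luminescence.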
# [4] = Validation screen for small molecules that induce DNA re-replication in SW480 colon adenocarcinoma cells (AID 504364)
# In short: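 Hoechst-stained SW480 nuclei, imaged at 405 nm excitation after 48 hr compound exposure, were counted for elevated DNA content as the re-replication signal.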
# [5] = biological target: Peptidyl-prolyl cis-trans isomerase NIMA-interacting 1 (Homo sapiens) (UniProt Q13526); assay: qHTS Validation Assay to Find Inhibitors of Pin1 (AID 504536; active = well fitted inhibition curve with a large enough effect in the polarisation, with a control signal flat, not every such curve was filed as active; the % refers to the polarisation)
# In short: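 Fluorescence polarization competition: compounds (titration) displace HiFluor-488-labeled Pin1-1b peptide from Pin1 (0.3 uM final) in pH 7.5 HEPES buffer with DTT, 10 min at room temperature; %Activity normalized to no-enzyme wells, curves fitted.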
# [6] = biological target: phosphoglycerate mutase (Leishmania major) (UniProt Q4Q090); assay: qHTS Validation Assay to Find Inhibitors of Phosphoglycerate Mutase (AID 504548); conditions: Potency: inhibition qHTS; note: series mostly up to about 58 µM
# In short: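 Lm PGAM at 1.25 nM final with substrate in 100 mM TEA pH 7.6, 5 mM MgCl2, 0.01% Tween-20; 45 min at room temperature. Kinase-GloPlus added, 10 min, end-point luminescence read.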
# [7] = biological target: Ubiquitin carboxyl-terminal hydrolase 1 (Homo sapiens) (UniProt O94782); assay: Inhibitors of USP1/UAF1: Pilot qHTS (AID 504865); note: nearly all actives have a fitted effect of over 35% in size; note: potency is the fitted concentration of half-maximal effect
# In short: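 USP1/UAF1 complex at 1 nM preincubated 15 min at room temperature with compound, then Ub-Rho substrate added at 150 nM final. Fluorescence (480/540 nm) read kinetically in 50 mM HEPES pH 7.8, 0.5 mM EDTA, 1 mM TCEP, 0.1 mg/ml BSA, 0.01% Tween-20.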
# [8] = qHTS for Inhibitors of ATXN expression: Validation (AID 588378); note: nearly all actives have a fitted effect of over 75% in size; note: potency is the fitted concentration of half-maximal effect
# In short: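 HEK293 cells carrying ATXN2-firefly luciferase reporter, treated with compound 24 h at 37 °C. Viability read first by CellTiter-Fluor (405/525 nm), then reporter expression by Bright-Glo luminescence; controls were a known ATXN2 expression inhibitor and a luciferase inhibitor.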
# [9] = biological target: Phosphoglycerate kinase, glycosomal (Trypanosoma brucei brucei) (UniProt P07378); assay: qHTS Validation Assay to Find Inhibitors of Phosphoglycerate Kinase (AID 504547); note: potency is the fitted concentration of half-maximal effect
# In short: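 Luminescence end-point (Kinase-Glo Plus, 10 min) after a 60 min room-temperature coupled reaction. GAPDH at 100nM final supplies 1,3-BPG to PGK. Buffer: 100mM TEA pH 7.6, 5mM MgCl2, 0.01% Tween-20. Wells lacking PGK served as controls.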
# [10] = qHTS for Inhibitors of ATXN expression: Validation of Cytotoxic Assay (AID 588349); note: potency is the fitted concentration of half-maximal effect
# In short: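 Toxicity of test compounds toward HEK293 cells is scored from cellular ATP content measured by CellTiter Glo. Cells receive titrated doses and incubate 72 hr at 37 degrees C beforehand.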
# Chain of Ubiquitin carboxyl-terminal hydrolase 1 (Homo sapiens) (O94782 whole entry, looked up): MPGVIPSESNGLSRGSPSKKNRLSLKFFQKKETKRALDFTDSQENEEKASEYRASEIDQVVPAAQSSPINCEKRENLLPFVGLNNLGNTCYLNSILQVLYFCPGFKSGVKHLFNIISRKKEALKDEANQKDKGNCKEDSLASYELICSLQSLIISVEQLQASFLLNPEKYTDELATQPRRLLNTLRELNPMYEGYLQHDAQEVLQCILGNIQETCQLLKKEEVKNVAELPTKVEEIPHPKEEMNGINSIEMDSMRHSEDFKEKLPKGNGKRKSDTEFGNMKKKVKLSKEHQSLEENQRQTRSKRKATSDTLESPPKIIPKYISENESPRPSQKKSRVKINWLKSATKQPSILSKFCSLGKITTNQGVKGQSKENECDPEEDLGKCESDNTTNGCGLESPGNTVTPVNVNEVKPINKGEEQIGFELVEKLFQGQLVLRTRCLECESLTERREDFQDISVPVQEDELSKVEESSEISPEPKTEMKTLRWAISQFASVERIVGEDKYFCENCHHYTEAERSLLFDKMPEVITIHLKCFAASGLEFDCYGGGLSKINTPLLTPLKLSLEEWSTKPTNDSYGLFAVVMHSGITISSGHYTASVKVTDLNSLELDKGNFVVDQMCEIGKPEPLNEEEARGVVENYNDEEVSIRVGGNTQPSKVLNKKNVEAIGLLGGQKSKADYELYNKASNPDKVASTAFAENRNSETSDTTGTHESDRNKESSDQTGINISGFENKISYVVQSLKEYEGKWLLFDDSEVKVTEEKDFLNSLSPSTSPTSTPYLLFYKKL
# Chain of Phosphoglycerate kinase, glycosomal (Trypanosoma brucei brucei) (P07378 whole entry, looked up): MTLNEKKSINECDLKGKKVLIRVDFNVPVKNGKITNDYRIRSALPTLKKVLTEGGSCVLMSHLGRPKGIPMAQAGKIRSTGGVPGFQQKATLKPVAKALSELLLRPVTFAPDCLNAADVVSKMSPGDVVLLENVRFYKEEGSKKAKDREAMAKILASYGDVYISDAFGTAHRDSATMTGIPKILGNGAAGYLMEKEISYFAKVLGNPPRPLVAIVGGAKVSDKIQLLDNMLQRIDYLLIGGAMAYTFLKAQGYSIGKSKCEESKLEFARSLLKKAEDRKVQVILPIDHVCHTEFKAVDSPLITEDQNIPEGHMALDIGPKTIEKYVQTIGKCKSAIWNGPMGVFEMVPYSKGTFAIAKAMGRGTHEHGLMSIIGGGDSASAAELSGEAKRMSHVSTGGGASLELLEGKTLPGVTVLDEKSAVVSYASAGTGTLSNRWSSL
# Chain of Peptidyl-prolyl cis-trans isomerase NIMA-interacting 1 (Homo sapiens) (Q13526 whole entry, looked up): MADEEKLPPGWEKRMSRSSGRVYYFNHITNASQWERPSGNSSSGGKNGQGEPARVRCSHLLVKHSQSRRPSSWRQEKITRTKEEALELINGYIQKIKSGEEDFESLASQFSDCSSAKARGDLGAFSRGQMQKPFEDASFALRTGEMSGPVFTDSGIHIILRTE
# Chain of phosphoglycerate mutase (Leishmania major) (Q4Q090 1-553): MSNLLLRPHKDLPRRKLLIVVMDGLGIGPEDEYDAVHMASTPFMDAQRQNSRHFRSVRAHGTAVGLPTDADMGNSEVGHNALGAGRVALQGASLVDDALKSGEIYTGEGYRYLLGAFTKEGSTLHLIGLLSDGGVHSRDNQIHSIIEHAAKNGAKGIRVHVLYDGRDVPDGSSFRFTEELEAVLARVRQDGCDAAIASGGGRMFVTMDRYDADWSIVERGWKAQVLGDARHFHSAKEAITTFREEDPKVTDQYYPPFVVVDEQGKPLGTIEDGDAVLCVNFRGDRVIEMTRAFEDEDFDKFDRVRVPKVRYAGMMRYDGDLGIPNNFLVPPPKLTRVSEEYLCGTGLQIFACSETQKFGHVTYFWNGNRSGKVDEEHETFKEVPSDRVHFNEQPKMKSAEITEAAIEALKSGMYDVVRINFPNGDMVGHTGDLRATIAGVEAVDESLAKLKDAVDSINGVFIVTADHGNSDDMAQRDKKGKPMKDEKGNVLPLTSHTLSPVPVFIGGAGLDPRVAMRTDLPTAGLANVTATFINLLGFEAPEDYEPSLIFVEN
# Chain of Galactokinase (Homo sapiens) (P51570 whole entry, looked up): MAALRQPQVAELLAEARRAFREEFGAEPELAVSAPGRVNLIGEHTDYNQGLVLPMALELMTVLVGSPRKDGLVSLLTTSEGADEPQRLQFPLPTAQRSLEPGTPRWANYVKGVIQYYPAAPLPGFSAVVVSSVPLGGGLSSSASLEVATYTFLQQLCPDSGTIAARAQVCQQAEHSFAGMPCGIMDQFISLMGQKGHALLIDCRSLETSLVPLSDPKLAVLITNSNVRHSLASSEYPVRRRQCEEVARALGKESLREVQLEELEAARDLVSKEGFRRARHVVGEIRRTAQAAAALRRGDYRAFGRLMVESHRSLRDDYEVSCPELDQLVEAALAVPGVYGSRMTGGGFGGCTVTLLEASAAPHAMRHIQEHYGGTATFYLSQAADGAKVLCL
SMILES,Potency [1],viability change [1] [%],outcome [2],Potency [3],Potency [4],Potency [5],Potency [6],Potency [7],Potency [8],Potency [9],Potency [10]
N[C@@H](Cc1ccc(O)c(I)c1)C(=O)O,inactive,-2.22,inactive,inactive,inactive,inactive,inactive,inactive,inactive,–,–
[Li+],inactive,6.42,inactive,inactive,inactive,inactive,inactive,inactive,inactive,–,–
N[C@H](C(=O)O)c1cc(O)cc(O)c1,inactive,13.1,inactive,inactive,inactive,–,inactive,inactive,inactive,inactive,inactive
O=C(O)C1=CCCNC1,inactive,5.73,inactive,inactive,inactive,–,inactive,inactive,inactive,inactive,inactive
CCCc1c(-c2ccc(O)cc2)nn(-c2ccc(O)cc2)c1-c1ccc(O)cc1,inactive,-5.33,inactive,inactive,inactive,inactive,inactive,inactive,–,–,–
O=c1onc2n1-c1cc(Br)ccc1OC2,inactive,-3.61,inactive,inactive,inactive,inactive,inactive,–,inactive,inactive,inactive
COc1cc(CC(=O)O)ccc1O,inactive,3.47,inactive,inactive,inactive,inactive,inactive,inactive,inactive,–,inactive
NOCC(=O)O,inactive,18.2,inactive,inactive,inactive,–,inactive,inactive,inactive,inactive,inactive
CC(N)(Cc1ccc(O)cc1)C(=O)O (configuration not stated),inactive,11.6,inactive,inactive,inactive,–,inactive,inactive,inactive,inactive,inactive
CCOC(=O)C12CC1/C(=N/O)c1ccccc1O2 (configuration not stated),inactive,1.91,inactive,inactive,inactive,inactive,inactive,inactive,inactive,–,inactive
C=CCn1c(=O)c2c(nc(-c3ccc(S(=O)(=O)O)cc3)n2C)n(C)c1=O,inactive,9.3,inactive,inactive,inactive,–,inactive,inactive,inactive,inactive,–
Cn1c(=O)[nH]c2ncn(C)c2c1=O,inactive,1.53,inactive,inactive,inactive,inactive,inactive,inactive,inactive,–,inactive
NC1CCN(O)C1=O (configuration not stated),inactive,4.05,inactive,inactive,inactive,–,inactive,–,inactive,inactive,inactive
CCCCCCCCCC[Si](C)(C)CCC(=O)NC(Cc1ccc(C)cc1)c1ccccc1 (configuration not stated),inactive,-1.11,inactive,inactive,inactive,–,inactive,inactive,inactive,inactive,inactive
Cc1nc(N=Nc2ccc(S(=O)(=O)O)cc2S(=O)(=O)O)c(COP(=O)(O)O)c(C=O)c1O,inactive,-3.73,inactive,inactive,inactive,–,inactive,inactive,inactive,inactive,inactive
O=c1ccn([C@@H]2O[C@H](COP(=O)(O)OP(=O)(O)O)[C@@H](O)[C@H]2O)c(=O)[nH]1,inactive,3.88,inactive,inactive,inactive,inactive,inactive,inactive,inactive,–,inactive
CCCCCC(O)CCCC(=O)O (configuration not stated),inactive,0.592,inactive,inactive,inactive,–,inactive,inactive,inactive,inactive,inactive
CNC(=O)c1cc2c(cn1)[nH]c1ccccc12,inactive,-3.36,inactive,inactive,inactive,–,inactive,inactive,inactive,inactive,inactive
CC(C)(CO)Cc1cc(C(C)(C)C)c(O)c(C(C)(C)C)c1,inactive,10.3,inactive,inactive,inactive,–,inactive,–,–,inactive,–
CCCCCCC/C=C\CCCCCCCCC(=O)O,inactive,3.91,inactive,inactive,inactive,–,inactive,39.8 µM (active),inactive,inactive,inactive

SMILES,Potency [1],viability change [1] [%],outcome [2],Potency [3],Potency [4],Potency [5],Potency [6],Potency [7],Potency [8],Potency [9],Potency [10]
O=c1[nH]c(=O)c2nc3ccccc3nc2[nH]1,inactive,-5.91,inactive,inactive,inactive,–,inactive,–,inactive,inactive,inactive
CCCCCC[C@@H]([C@@H](C)O)n1cnc2c(N)ncnc21,inactive,0.22,inactive,inactive,inactive,–,inactive,inactive,inactive,inactive,–
CC(C)Cn1c(=O)n(C)c(=O)c2[nH]cnc21,inactive,1.08,inactive,inactive,inactive,inactive,inactive,inactive,inactive,–,inactive
CN1C2CCC1CC(OC(c1ccccc1)c1ccccc1)C2 (configuration not stated),inactive,-14.9,inactive,inactive,inactive,–,inactive,inactive,–,inactive,inactive
CC(=O)[C@H]1CCC2C3CC=C4C[C@@H](OS(=O)(=O)O)CC[C@]4(C)C3CC[C@@]21C (some centres not stated),inactive,2.24,inactive,inactive,inactive,inactive,inactive,inactive,inactive,–,inactive
CCCCCCCCCCC/C=C\C(C)(C)/C=C\CCCC(=O)O,inactive,3.47,inactive,inactive,inactive,–,inactive,28.2 µM (active),inactive,inactive,inactive
Cn1cc(C(=O)OCC2CCN(CCNS(C)(=O)=O)CC2)c2ccccc21,inactive,-0.747,inactive,inactive,inactive,–,inactive,–,–,inactive,inactive
NC1C=CC=C(C(=O)O)C1 (configuration not stated),inactive,17.7,inactive,inactive,inactive,inactive,inactive,inactive,inactive,–,inactive
O=C(O)c1ccccc1Nc1cccc(OCc2ccc3ccccc3n2)c1,inactive,-13.9,inactive,inactive,inactive,–,inactive,–,inactive,inactive,inactive
CC1=C(/C=C/C(C)=C/C=C/C(C)=C\C(=O)O)C(C)(C)CCC1,inactive,8.59,inactive,inactive,inactive,–,inactive,inactive,inactive,inactive,inactive
O=c1cc(O)cc(/C=C/c2ccc(O)c(O)c2)o1,inactive,-8.55,inactive,inactive,inactive,–,inactive,inactive,inactive,1.69 µM (active),–
CCCOC(=O)c1c(-c2ccccc2)nc(CC)c(C(=O)SCC)c1CCC,inactive,-5.09,inactive,inactive,inactive,inactive,inactive,–,inactive,inactive,inactive
O=C(N[C@@H](Cc1ccccc1)C(=O)CCl)OCc1ccccc1,14.6 µM (active),-11.4,inactive,inactive,inactive,–,inactive,28.2 µM (active),3.98 µM (active),inactive,3.55 µM (active)
O=C(O)c1cc2cc(F)ccc2[nH]1,inactive,4.46,inactive,inactive,inactive,inactive,inactive,inactive,inactive,–,inactive
CC(N)(Cc1ccc(O)c(O)c1)C(=O)O (configuration not stated),inactive,-0.588,inactive,inactive,inactive,–,–,inactive,inactive,–,–
NCCNS(=O)(=O)c1cccc2c(Cl)cccc12,inactive,-10.5,inactive,–,inactive,inactive,inactive,inactive,–,inactive,inactive
COc1cc(N)c(Cl)cc1C(=O)OCCN1CCCCC1,inactive,-3.02,inactive,inactive,–,inactive,–,inactive,inactive,inactive,inactive
CCC(=O)N1CCN(C(=O)c2ccccc2)CC1,inactive,1.55,inactive,inactive,–,inactive,inactive,inactive,inactive,inactive,inactive
Cc1ccc([N+](=O)[O-])cc1S(=O)(=O)N(C)C,inactive,3.59,inactive,inactive,–,inactive,inactive,inactive,inactive,inactive,inactive
N#C/C(=C\c1ccc(O)c(O)c1)C(=O)NCCc1ccccc1,inactive,-10.3,inactive,inactive,–,–,inactive,inactive,inactive,inactive,–
